Epigenetic derep – regulators of epigenetic silencing causing reporter derepression in mouse cells | Potency, µM (series often up to 53.9 µM), actives largely listed as activators | murine LDR cells, GFP reporter derepression, 30 h | 0.2% of 280,000 active; further: nearly all actives have a fitted effect of over 60% in size
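Derepression of a silenced CMV-GFP reporter in murine LDR cells is scored by enumerating GFP-positive cells with a laser-scanning microplate cytometer after 30 hours of treatment at 37 C.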
ClpP mod – qHTS Assay for Activators of ClpP | ATP-dependent Clp protease proteolytic subunit (Bacillus subtilis (strain 168)), P80244 | purified B. subtilis ClpP, FRET peptide cleavage, 20 min | Potency, µM (top dose mostly 57.5 µM) | 1.9% of 340,000 active | AID 651965, 2013; active means well fitted falling curve with a large enough effect; inconclusive means small, poorly fitted or top-dose-only effect; inactive means no such curve, though single readings can be large or run the other way; further: the source files actives as falling curves though it sought activators and does not explain the sign; nearly all actives have a fitted effect of over 65% in size
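ClpP 10 microg/mL final, pH 8 Tris/KCl buffer with BSA, glycerol, Tween-20; compound pinned in; FRET-FV substrate; RT 20 min; Ex320/Em430; ΔFRET vs ADEP 5.8 microM, DMSO, no enzyme.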
Sfp inh – Sfp phosphopantetheinyl transferase inhibition; Q9F4F7; Potency, µM, actives largely listed as inhibitors; Biochemical Sfp PPTase activity, qHTS; 3.5% of 310,000 active;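 further: the enzyme is Sfp with the accession as filed and its product quenches rhodamine fluorescence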
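Step 1, compound plus 15 nM Sfp-PPTase, 15 min, room temperature. Step 2, add rhodamine-CoA (5 uM) and BHQ-2-YbbR (12.5 uM). Step 3, read 525/598 nm fluorescence at 0 and 30 min.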
PINK1 expr mod – PINK1 expression modulation; PINK1 immunofluorescence, high-content cytometry, 24 h; 0.2% of 410,000 active; Potency, µM (series often up to 76.6 µM), hits mostly activators; AID 624263; active means well fitted activation curve with a large enough effect; inconclusive means small, poorly fitted or top-dose-only effect; cell line not stated here; further: nearly all actives have a fitted effect of over 65% in size
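Decision-based qHTS: stable cells, 24 h exposure to five compound concentrations, CCCP as control. Fixed cells stained for PINK1 plus nuclear, mitochondrial and cell markers, cytometer read.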
RORgamma inh – inhibitors of mouse ROR gamma transcriptional activity; P51450; Drosophila S2 Gal4-RORgamma UAS-luciferase reporter, 20 h; Potency, µM (top dose mostly 53.6 µM), most hits filed as inhibitors; 5.4% of 310,000 active; AID 2551; further: nearly all actives have a fitted effect of over 60% in size
Target sequence (P51450 whole entry, looked up, the tested form may be a part): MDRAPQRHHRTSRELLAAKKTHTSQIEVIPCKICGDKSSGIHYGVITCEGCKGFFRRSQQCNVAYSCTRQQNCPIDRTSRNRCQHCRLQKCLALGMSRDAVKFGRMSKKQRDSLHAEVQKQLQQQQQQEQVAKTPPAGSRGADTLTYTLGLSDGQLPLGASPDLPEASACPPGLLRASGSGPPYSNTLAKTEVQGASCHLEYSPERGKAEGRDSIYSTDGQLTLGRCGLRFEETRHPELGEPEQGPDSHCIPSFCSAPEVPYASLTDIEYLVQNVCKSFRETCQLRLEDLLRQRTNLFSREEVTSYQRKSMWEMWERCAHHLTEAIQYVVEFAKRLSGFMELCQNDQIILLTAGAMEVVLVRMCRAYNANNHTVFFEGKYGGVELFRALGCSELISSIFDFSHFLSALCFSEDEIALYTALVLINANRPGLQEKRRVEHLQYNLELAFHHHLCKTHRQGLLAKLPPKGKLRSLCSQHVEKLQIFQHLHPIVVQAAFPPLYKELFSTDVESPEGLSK
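Stably transfected Drosophila Schneider cells are the test system, with ROR gamma fused to Gal4 and luciferase under UAS control; luminescence is read after 20 hr of 700 uM copper sulfate induction at ambient temperature.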
Gal4-VP16 FLuc – counter-screen for ROR gamma inhibitors: Gal4-VP16 reporter | 3.5% of 310,000 active | Drosophila S2 Gal4-VP16 UAS-luciferase, luminescence, 20 h | Potency, µM (titrated, usually from 53.6 µM), usual class: inhibitors | AID 2546;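 further: Gal4-VP16 expression switched on by copper sulfate through the metallothionein promoter; nearly all actives have a fitted effect of over 50% in size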
Large screens that a line does not name were inactive. Sampled rows, rich in hits. Any-hit rate of the full collection: about 8.1%. Unless noted, the call rests on the fitted dose curve; in most records, active means well fitted curve in the direction sought with a large enough effect; inconclusive means small, poorly fitted or top-dose-only effect, or another doubt; inactive means no such curve, though single readings can be large; an effect the other way counts as inactive or inconclusive.

COc1ccc(NC(=O)c2nc[nH]c2C(=O)N[C@@H](CC(C)C)C(=O)OC(C)(C)C)cc1	Epigenetic derep inconclusive, RORgamma inh 5.6µM, Gal4-VP16 FLuc 16µM
COc1cc(NC(=S)NCC2CCCO2)c(OC)cc1Cl (stereo unspecified)	RORgamma inh 10µM, Gal4-VP16 FLuc 18µM
O=C(Nc1cccc(C(F)(F)F)c1)c1cccnc1NCCc1ccccc1	ClpP mod 28µM, RORgamma inh inconclusive, Gal4-VP16 FLuc inconclusive
S=c1[nH]nc(-c2ccc(Cl)cc2Cl)n1-c1ccccc1	Gal4-VP16 FLuc inconclusive (no result: Epigenetic derep)
O=C(NN=C1C2CC3CC(C2)CC1C3)c1cccs1	none
Cn1c(N)c(C(=O)Nc2ccc3ccccc3c2)sc1=S	Sfp inh 14µM
COCc1nc2ccccc2n1CCOc1cccc(C)c1	none (no result: Sfp inh, RORgamma inh, Gal4-VP16 FLuc)
O=C(O)CCc1ccc(-c2cccs2)n1CC1CCCO1 (stereo unspecified)	ClpP mod 25µM
C(=N\N1CCN(C2c3ccccc3-c3ccccc32)CC1)/c1ccccn1	RORgamma inh 7.1µM, Gal4-VP16 FLuc inconclusive
COc1ccc2nc(N3C(=O)/C(=C/c4ccc(Cl)cc4)NC3=S)sc2c1	Epigenetic derep inconclusive, PINK1 expr mod 22µM, RORgamma inh inconclusive
CN(C)c1ccc(N=Nc2ccc(/C=C/c3ccnc4ccccc34)cc2)cc1	none (no result: Epigenetic derep, Sfp inh, RORgamma inh, Gal4-VP16 FLuc)
O=C(C[n+]1ccccc1)c1ccc(I)cc1	none (no result: Epigenetic derep, Sfp inh, RORgamma inh, Gal4-VP16 FLuc)
CCOc1ccc(CC(=O)Nc2nccs2)cc1	none (no result: ClpP mod)
COc1ccc(N2CCN(c3ccc(NC(=O)/C=C\C(=O)O)cc3)CC2)cc1	none (no result: Epigenetic derep)
Cc1cc(Cl)ccc1NC(=O)C1CCN(S(=O)(=O)c2ccc3[nH]c(=O)ccc3c2)CC1	none (no result: Sfp inh, RORgamma inh, Gal4-VP16 FLuc)
COc1ccc(-n2nc(C(=O)NCC(=O)Nc3cccc(Cl)c3)c3ccccc3c2=O)cc1OC	Sfp inh 56µM, RORgamma inh inconclusive, Gal4-VP16 FLuc 11µM (no result: Epigenetic derep, ClpP mod)
CCOC(=O)c1c(NC(=O)/C=C/C(=O)O)sc(C)c1-c1ccc(C(C)(C)C)cc1	RORgamma inh 11µM, Gal4-VP16 FLuc inconclusive
O=c1[nH]n(-c2ccc(F)cc2)c2ncccc12	none
COc1cc(OC)c(NC(=O)NCCn2nnc3cc(S(=O)(=O)N(C)C)ccc32)cc1Cl	none (no result: Sfp inh, RORgamma inh, Gal4-VP16 FLuc)
COc1ccc(Cl)cc1NC(=O)C1CCCN(S(=O)(=O)c2ccc3c(c2)CCCC(=O)N3)C1 (stereo unspecified)	none (no result: Sfp inh, RORgamma inh, Gal4-VP16 FLuc)
COc1ccc(/C(C)=N/Nc2nccnc2Cl)cc1	none (no result: Epigenetic derep, Sfp inh, RORgamma inh, Gal4-VP16 FLuc)
Cc1cccc(CNC(=O)c2ccc(NC(=O)N3CC(C)Sc4ccccc43)cc2)c1 (stereo unspecified)	none (no result: Sfp inh, RORgamma inh, Gal4-VP16 FLuc)
Cc1cc(NC(=O)c2cc(-c3ccccc3)on2)n(-c2ccccc2)n1	none
CC(C)C(=O)Nc1ccc(-c2nc3cccnc3o2)cc1	Gal4-VP16 FLuc inconclusive
O=C(Nc1ccccc1)O/N=C(\c1ccccc1)c1ccccn1	Sfp inh 56µM, PINK1 expr mod inconclusive, RORgamma inh 11µM
CCOc1cc(/C=C2/C(=O)ON=C2C)ccc1OCc1ccc(F)cc1	Sfp inh 50µM
Cn1c(CSCc2ccccc2)n[nH]c1=S	RORgamma inh 11µM, Gal4-VP16 FLuc inconclusive
Cc1cccc(-n2c(-c3ccncc3)n[nH]c2=S)c1	Sfp inh 79µM, RORgamma inh inconclusive
COc1cc(-c2n[nH]c(=S)n2C(C)c2ccccc2)cc(OC)c1OC (stereo unspecified)	RORgamma inh inconclusive, Gal4-VP16 FLuc 12.6µM (no result: Epigenetic derep)
Cc1cc(=O)oc2cc(OCC(=O)N3CCCC(C)C3)ccc12 (stereo unspecified)	ClpP mod 32µM
Brc1cc(Br)c[n+](CCc2ccccc2)c1	none (no result: Epigenetic derep, Sfp inh, PINK1 expr mod, RORgamma inh, Gal4-VP16 FLuc)
Cc1cccc(N2CCN(C(=O)c3cnn(-c4ccc(F)cc4F)c3C3CCN(C(=O)OC(C)(C)C)CC3)CC2)c1C	none (no result: Sfp inh, RORgamma inh, Gal4-VP16 FLuc)
CC(C)OC(=O)C1=C2SCC(=O)N2C(N)=C(C#N)C1	RORgamma inh 13µM
